# Laboratory results published in article PMC4336329 (PLoS ONE, 2015).
# The whole screen tested about 310,000 compounds, of which about 14,000 (4.5%) showed an effect of 50% or more. Effects have a minus sign here. This is one part of a sample in which strong results are shown more often than they occur.
# Molecular target: human ether-à-go-go-related gene (hERG) potassium channel (human, UniProt Q12809)
# Experiment: primary screen, population patch clamp on CHO cells stably expressing hERG; higher = less effect of the substance
# 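Further: peak tail current of the secondary pulse compared with the same well before compound.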
# Sequence of human ether-à-go-go-related gene (hERG) potassium channel (Q12809 whole entry, looked up): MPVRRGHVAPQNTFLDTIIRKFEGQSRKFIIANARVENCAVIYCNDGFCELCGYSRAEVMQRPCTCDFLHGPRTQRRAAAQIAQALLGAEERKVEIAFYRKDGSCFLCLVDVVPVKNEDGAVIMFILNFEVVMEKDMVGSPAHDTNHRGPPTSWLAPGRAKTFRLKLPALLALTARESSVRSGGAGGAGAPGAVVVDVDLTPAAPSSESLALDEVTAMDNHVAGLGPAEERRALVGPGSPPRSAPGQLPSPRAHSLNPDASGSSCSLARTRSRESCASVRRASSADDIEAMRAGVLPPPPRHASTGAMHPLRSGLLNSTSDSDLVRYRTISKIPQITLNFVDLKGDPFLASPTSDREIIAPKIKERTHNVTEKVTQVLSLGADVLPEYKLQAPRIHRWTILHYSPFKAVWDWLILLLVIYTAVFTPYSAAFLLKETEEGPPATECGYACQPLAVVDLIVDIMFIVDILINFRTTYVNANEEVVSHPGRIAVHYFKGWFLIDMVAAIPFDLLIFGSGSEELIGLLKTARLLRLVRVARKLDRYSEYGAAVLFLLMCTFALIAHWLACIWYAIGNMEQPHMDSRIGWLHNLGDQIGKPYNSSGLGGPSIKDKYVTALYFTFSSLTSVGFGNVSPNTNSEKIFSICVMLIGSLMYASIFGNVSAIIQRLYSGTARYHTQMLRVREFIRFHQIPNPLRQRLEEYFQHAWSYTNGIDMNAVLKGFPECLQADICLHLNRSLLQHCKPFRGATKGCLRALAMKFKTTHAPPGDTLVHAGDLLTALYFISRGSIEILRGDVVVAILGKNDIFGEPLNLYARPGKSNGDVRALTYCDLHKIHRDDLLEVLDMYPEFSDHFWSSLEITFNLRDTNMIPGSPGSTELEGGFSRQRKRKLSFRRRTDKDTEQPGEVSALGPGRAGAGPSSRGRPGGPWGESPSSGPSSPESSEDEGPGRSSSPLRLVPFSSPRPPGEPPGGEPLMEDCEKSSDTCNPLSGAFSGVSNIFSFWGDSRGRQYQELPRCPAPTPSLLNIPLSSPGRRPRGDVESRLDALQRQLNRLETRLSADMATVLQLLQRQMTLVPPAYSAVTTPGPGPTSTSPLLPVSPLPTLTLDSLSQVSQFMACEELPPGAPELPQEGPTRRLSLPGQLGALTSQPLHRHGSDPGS
row,Compound,"hERG current change (%, negative = inhibition) at 10uM [%]"
1,O=C(Nc1cccc2ccccc12)/C(=C/c1cccc([N+](=O)[O-])c1)NC(=O)c1cccs1,-67.7
2,CCn1cc(C(=O)N2CC(C)CC(C)C2)c(=O)c2cc(S(=O)(=O)N3CCCC3)ccc21 (stereo not drawn),6.81
3,Cc1ccc(NC(=O)CNC(=O)c2ccco2)cc1Cl,17
4,O=C(OC(c1ccccc1)c1nccc2ccccc12)c1cccc([N+](=O)[O-])c1 (stereo not drawn),8.01
5,Clc1ccccc1Nc1nnc(-c2ccncc2)s1,-6.07
6,Cc1ccc(NC(=O)Cc2c[nH]c3ccccc23)cc1S(=O)(=O)N1CCCCCC1,14.1
7,COc1ccc(N2CCN(CCN3C(=O)c4ccccc4C3=O)CC2)cc1,17.6
8,COc1ccc(C2C3=C(CCCC3=O)Nc3nc(SCc4ccc(C(=O)O)cc4)nn32)cc1OC (stereo not drawn),-3.79
9,O=C(/C=C/c1cccs1)c1ccc(Br)cc1,7.19
10,C=CCn1c(SCCCCCC)nc(O)cc1=O,-4
11,O=C(NC1CCCCC1)c1cc(S(=O)(=O)N2CCOCC2)c(Cl)cc1Cl,13.6
12,COc1ccc(CCN(C)CCC(=O)Nc2ccc(C)cc2)cc1OC.Cl,-64.3
13,O=C(c1cccs1)N(Cc1cccc(F)c1)C1CCS(=O)(=O)C1 (stereo not drawn),-14.9
14,C=CCC1Cc2c(Br)cccc2C(CC=C)N1 (stereo not drawn),-7.3
15,CCOc1ccc(NC(=O)C2C3C=CC4(O3)C2C(=O)N(Cc2cccnc2)C4C(=O)NC2CCCCC2)cc1 (stereo not drawn),16
16,COc1cccc(-c2ccc(NC(=O)C3CCCN(Cc4cnc(N(C)C)s4)C3)cc2)c1 (stereo not drawn),8.97
17,COc1ccc2oc(C(=O)OCC(=O)N3CC(C)CC(C)C3)c(C)c2c1 (stereo not drawn),-56.1
18,CCn1c(=O)cc(OCC(=O)Nc2ccccc2N2CCN(C)CC2)c2ccccc21,-58.3
19,CCn1c(SCc2nc3ccccc3[nH]2)nnc1-c1ccc(OC)cc1,-1.72
20,CN1CCN(c2nc3c(c(=O)n(C)c(=O)n3C)n2Cc2cccc(Br)c2)CC1,-55.1
21,COc1ccc(OC)c(NC(=O)CCNS(=O)(=O)c2cc(Br)cnc2N)c1,-14.9
22,CCN(CC)C(=O)CSc1nnc(-c2ccccc2)c(-c2ccccc2)n1,-20.4
23,COc1ccc(N2C(=S)N(C(=O)c3ccccc3)C(=Nc3ccccc3)C2=Nc2ccccc2)cc1,-3.16

row,Compound,"hERG current change (%, negative = inhibition) at 10uM [%]"
1,Cc1nc2ccc([N+](=O)[O-])cc2c(=O)n1Cc1ccc(Br)cc1,7.76
2,CCCC(=O)c1cc(F)c(N2CCN(S(=O)(=O)c3ccccc3)CC2)cc1C,13.2
3,CCN(CC)S(=O)(=O)c1ccc2c(c1)nc(SCC(=O)N(C)C1CCS(=O)(=O)C1)n2CC (stereo not drawn),6.94
4,COc1cc(/C=C/C(=O)N(Cc2ccccc2)c2ccccn2)cc(OC)c1OC,-23.2
5,CCOC(=O)N1CCN(C(=O)c2ccc(OC(C)=O)cc2)CC1,16
6,O=C(NCCc1ccc(F)cc1)c1cccs1,10.4
7,CC(CN1CCOCC1)C(=O)c1ccccc1.Cl (stereo not drawn),8.47
8,COc1cccc(-c2ccc(NC(=O)C3CCCN(Cc4ccco4)C3)cc2)c1 (stereo not drawn),6.02
9,COC(=O)c1ccc(C)c(NC(=O)CCc2ccc(OC)cc2)c1,-3.01
10,CC(=O)C1=C(C)NC(SCC(N)=O)=C(C#N)C1C (stereo not drawn),8.65
11,COc1ccc(C(=O)N2CCN(c3ccc([N+](=O)[O-])c(-n4nc(C)cc4C)c3)CC2)cc1,-78.2
12,O=C(COc1ccc2ccccc2c1)N1CCN(c2ccccc2)CC1,11.7
13,O=C(Nc1cccc(-c2cscn2)c1)C1CCN(Cc2ccsc2)CC1,-65
14,CC(C)CC(c1nnnn1Cc1cccs1)N1CCN(c2nc3ccccc3s2)CC1 (stereo not drawn),0.473
15,Cc1ccc(Cn2c(SCCN3CCOCC3)nc3c2c(=O)n(C)c(=O)n3C)cc1,-28
16,COC(=O)c1c(NC(=O)C(=O)N2CCOCC2)sc2c1CCCC2,7.47
17,O=C(CN1CCN(C/C=C/c2ccccc2)CC1)NC(=O)NC1CCCCC1,-74.8
18,Br.COc1cc2c(cc1OC)-c1c(OC)c(OC)cc3c1[C@H](C2)[NH+](C)CC3,-16.7
19,COc1cccc(NC(=O)CSc2ccc3nnc(-c4ccccn4)n3n2)c1,-47.3
20,COc1ccc(S(=O)(=O)Nc2ccc(-n3cnnn3)cc2)cc1[N+](=O)[O-],0.00208
21,COc1cccc(/C=N/NC(=O)CC2C(=O)NN=C2C)c1OC (stereo not drawn),2.5
22,COc1ccc(N2CCN(C(=O)C(OC(C)=O)c3ccccc3)CC2)cc1 (stereo not drawn),-0.89
23,CCS(=O)(=O)c1nc(S(=O)(=O)c2ccc(Cl)cc2)c(N2CCC3(CC2)OCCO3)s1,-51.5

row,Compound,"hERG current change (%, negative = inhibition) at 10uM [%]"
1,CC(CCc1ccccc1)NCc1ccncc1 (stereo not drawn),-8.72
2,COC(=O)c1ccc(C(=O)OC)c(NC(=O)C2CC2)c1,-68.9
3,O=C(O)c1ccc(N2C(=O)CC(SC(=NCc3ccc4c(c3)OCO4)Nc3ccccc3)C2=O)cc1 (stereo not drawn),13.9
4,COc1ccc(C(=O)CC(=O)C(=O)Nc2ccc(Cl)cc2)cc1,7.74
5,CCCOC(=O)c1ccc(NC(=O)c2cc(OC)c(OC)c(OC)c2Br)cc1,8.82
6,Cc1nc2sccn2c(=O)c1S(=O)(=O)N1CCN(c2ccccc2)CC1,-11.2
7,COc1ccc(-c2cnc(N)n2CC2CCCO2)cc1 (stereo not drawn),-5.53
8,COc1ccc(OC)c(S(=O)(=O)Oc2ccc(N)c3ccccc23)c1,7.83
9,O=C(CC(SCCO)c1ccc([N+](=O)[O-])cc1)c1ccco1 (stereo not drawn),-35.7
10,O=C(NNC(=O)c1ccccc1-n1cccc1)c1ccccc1,-18.3
11,Cc1cc(S(=O)(=O)Nc2ccc3ccccc3c2)c(C)s1,-0.508
12,Cc1ccc2[nH]c3c(c2c1)CN(C)CC3.Cl,-5.01
13,O=C(COC(=O)c1cnccn1)Nc1ccc2c(c1)OCO2,7.23
14,COc1ccc(F)c(CN2CCC(CO)(Cc3cccc(C(F)(F)F)c3)CC2)c1,-58.4
15,C/C(=N\NC(=O)C1(C)CC1(Br)Br)c1ccc(NC(=O)C2CCC2)cc1 (stereo not drawn),7.51
16,CCCCN1C(=O)C(=O)N(CC(=O)N2CCc3ccccc32)C1=O,5.05
17,CC(=NCC1CCCO1)c1c(O)n(C2CCCCC2)c(=O)[nH]c1=O (stereo not drawn),-9.77
18,COc1ccc2[nH]c3c(c2c1)CCNC3(C)CCc1ccc(Cl)nc1 (stereo not drawn),-51.6
19,O=C(NNC(=O)C1CC1)Nc1ccc(Cl)cc1,6.38
20,CCOC(=O)CC(NC(=O)c1cc2cccc(OC)c2oc1=O)c1cccc([N+](=O)[O-])c1 (stereo not drawn),-23
21,CN1CCN(CCCNC(=O)c2ccc3c(Cl)c4c(nc3c2)CCCC4)CC1,-6.81
22,COCCCN=Cc1c(-c2ccccc2)[nH]n(-c2nc3ccccc3s2)c1=O,-75.1
23,O=C(COc1ccccc1)Nc1ccc2oc(=O)ccc2c1,4.76

row,Compound,"hERG current change (%, negative = inhibition) at 10uM [%]"
1,O=C(C1=C[C@H](C2CCCCC2)C[C@H](OCCCCO)O1)N1CCN(Cc2ccccc2)CC1,-46.4
2,CC(=O)Nc1ccc2c(c1)nc(CCN1CCOCC1)n2C,10.4
3,Cc1cc(C)nc(SC2CCOC2=O)n1 (stereo not drawn),0.669
4,C/C(=N\OCC(=O)O)c1ccc(Cl)cc1,13.5
5,CCC(=O)c1ccc(OCC(O)CN2CCN(S(=O)(=O)c3ccc(NC(C)=O)cc3)CC2)cc1 (stereo not drawn),-20.5
6,CCN(CC)CCCNC(=O)CNC(=O)c1nn(-c2ccc(OC)cc2)c(=O)c2ccccc12,23.8
7,Cn1c(=O)c2c(nc(CN3CCN(c4ccc(F)cc4)CC3)n2Cc2ccccc2F)n(C)c1=O,-6.93
8,COc1ccc(CN2CCN(C(=O)Cc3ccccc3)CC2)c(OC)c1,-31.5
9,CCN(Cc1ccccc1)CC(O)COC(c1ccc(OC)cc1)c1ccc(OC)cc1 (stereo not drawn),-75.1
10,O=C(c1ccc(Cl)c(S(=O)(=O)N2CCCCC2)c1)N1CCN(Cc2ccccc2)CC1,-59.1
11,N=c1c(-c2nc3ccccc3[nH]2)cc(C(=O)c2cccs2)nn1-c1ccc(Cl)cc1,8.51
12,CCC1Oc2ccccc2N(CC(=O)NCCCN2CCOCC2)C1=O (stereo not drawn),-4.71
13,CCCCSc1nnc(C)c(=O)[nH]1,3.25
14,COc1ccc(-c2oc(=O)c3cc(OC)c(OC)cc3c2C(F)(F)F)cc1,23.7
15,Cc1ccc(C(=O)C2CCN(CC(=O)N3CCN(c4ccc(F)cc4)CC3)CC2)cc1,-73.7
16,Cc1ccc(C(CCNC(C)c2cccs2)c2ccco2)cc1 (stereo not drawn),-57.1
17,CCn1c(CN2CCN(c3ccc(Cl)cc3)CC2)nc2ccccc21,-55.3
18,CC1CCN(S(=O)(=O)c2ccc(NC(=O)CSc3ncccc3C(=O)O)cc2)CC1,7.31
19,CCOC(=O)CNC(=O)CSc1nnc(-c2cccc(C)c2)n1-c1ccc(OC)cc1,-62
20,Cc1ccc(S(=O)(=O)N2CCC(=O)N(CCOC(=O)Nc3cccc(Cl)c3)CC2)cc1,-65.7
21,Cc1cc(C)cc(NC(=O)Cn2nnc(C(=O)NCc3ccco3)c2N)c1,6.01
